The campaign covered roughly 53,000 sequences. About 3,700 (7%) were called active. This excerpt belongs to a sample that is enriched for actives. A number with no mark means an inactive call.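 Rule for the calls: active = gene knockdowns whose robust z-score for IL-1 alpha signal is at least 2 or at most -2, so actives lie on both sides; inactive = the rest.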
Assay: Components of the Cytosolic LPS Sensing Pathway: Gene Identification via Genome-wide siRNA Screen;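 note: robust z of the log signal after scaling to non-targeting control siRNA wells of the plate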
Conditions: RAW264.7 macrophages, IL-1a HTRF, actives lie on both sides, screened at 100 nM (by protocol), cells primed 5 h with Pam3CSK4 first
Summary of the method: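 Supernatant IL-1a by HTRF from RAW264.7 cells primed with Pam3CSK4 (5 hours) and transfected with LipidA (24 hour) after 48h siRNA knockdown at 100 nM; cell viability checked with CellTiter-Glo.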

| Sequence | z-score |
| --- | --- |
| GGUGGAAGAUUAGUGACUUTT against Trim38 | 1.63 |
| GACGCAGAUGGUAUUUUUUTT against Orm2 | 1.24 |
| GGGAAGCCUUUCUUGUCAGTT against Vmn1r40 | -0.847 |
| GCACAUCAACAUUGAUACUTT against Atp11c | -0.0521 |
| GGGAGAUCUUGACAAAUUCTT against Aplp1 | 2.32 (active) |
| GGUACCGGAGUCUGAAACATT against Drp2 | -2.53 (active) |
| GGGACGUAAAUCAAAUGAATT against P2ry12 | 0.096 |
| GGGAAGGAGAGUAUUCCAATT against Mrpl14 | 3.44 (active) |
| GGUCAUUGGUUCCUCCCUUTT against C2cd4c | 2.59 (active) |
| GGAAGAAGAAGGAGCUAGATT against Slu7 | -2.2 (active) |
| CGGCGAUGGAAAAAAAUUUTT against Tmem178 | 1.04 |
| GGGCUAGAGGAAAACGAAATT against Crot | 1.64 |
| GGCCCAUAUUUUAUUACCGTT against Galns | -1.84 |
| GCCACGUUCAAACAGUACCTT against Slc1a7 | 3.94 (active) |
| GGUGUUGGAGACCAUGGAUTT against Clcn6 | 0.829 |
| GGAGAAAAUUGUCAAGAAGTT against Ift122 | -0.824 |
| GGAUCAUGUCAUCACAAAATT against Fzd3 | -0.319 |
| CGGAUUACAAACCAUAAAATT against Mex3b | -0.497 |
| CCACACCUUCAAAGCGAGATT against L3mbtl4 | -0.104 |
| GGAGAACUAUUCAGAAACUTT against Btbd11 | -0.0178 |
| CCGAGCAAAAUCUCAAAUUTT against Mdh1 | 1.89 |
| GCGAGUCUAUGUGUUCCCUTT against Cox4i2 | 0.187 |
| GGCAUUCUGUGAGACACAATT against Exosc10 | 0.389 |
| GGGAAAACAGGUACGACUGTT against Odf1 | -0.743 |
| GGGCAAUAAGAUGUACGUUTT against Eomes | 3.24 (active) |
| GGCUUCAGUGAUGAAUGAATT against Tor1aip1 | -0.594 |
| GGUUCUGCUGGACAACUUUTT against Cyp46a1 | -0.377 |

| Sequence | z-score |
| --- | --- |
| GGGUUGUAUGGCUCAAAUATT against Olfr728 | 0.734 |
| GCCAUUUGAAGGCUUUUGUTT against D130079A08Rik | -0.555 |
| GCUCUAUGAGAGUAUAUUATT against Tamm41 | -0.495 |
| GGUAGCUAAGAAGUUUAUUTT against Dck | 1.55 |
| GGUCUUCCUUGAACAUCAGTT against Fev | -2.05 (active) |
| GGUGAUCUUAGAUUUGAUUTT against Qsox2 | -0.401 |
| GGCCCAUAAUUAAAUGUUUTT against Stac2 | 0.438 |
| CGAGGAUGAGUUCAGUGAGTT against Pdcl3 | -1.19 |
| CCUAGGUGUCGUACACAAATT against Galns | 2.45 (active) |
| GCUUUAUUAACCCAUCAAATT against Wdr78 | -0.136 |
| GGAGUGAGUCCUGAAGCAATT against Ifna12 | -0.372 |
| CCAGAUACUUCUCAUGGCGTT against Dipk1b | -0.0671 |
| GCAACGAGCAAAAAGCAUGTT against Htr2a | -0.794 |
| GGUGACAACACUUGUCAACTT against Ctnna2 | -0.551 |
| CGUGGAUGAGAACUAACCUTT against Rpl31 | 1.24 |
| GCAUAUGAUUGUCAUGAGUTT against Olfr319 | -1.47 |
| CCACCUUAACUGUUGCUUUTT against Mmp2 | 0.691 |
| GCAUUAGGAAUUCAAUUAGTT against Adamts1 | 0.813 |
| GCAUCUGGGACAUUUAGAGTT against Cd200r3 | -1.08 |
| GGUUCUUCGAAGCAAUAGCTT against Sphkap | -0.973 |
| GGUGGUUAGAUCUUACGCUTT against Tmem184a | 4.37 (active) |
| GUACGAAGACUUCUCUAGUTT against Ankrd33b | 0.101 |
| GGUUAUCUUGAAUAAAGCUTT against Zfp346 | -0.303 |
| GGGAAAAAUGGUCAGAUUATT against Colgalt2 | -1.08 |
| UCUGACAUUGACUCUAGCCTT against Fbxw16 | -2.5 (active) |
| GCAUUAAAAACCCUUUUUGTT against B230354K17Rik | 1.68 |
| GCCCUAAUCUAUGGGACAUTT against Tmem179 | 3.06 (active) |

Source: PubChem BioAssay AID1508600 (Functional Genomics Laboratory (NCATS/FGL), 2020)
